Assay results reported in PubChem BioAssay (Tox21).
Unmarked numbers belong to inactive results. Records with an inconclusive call do not appear. Where a call stands in place of a potency, no number is given. Active and inactive are the calls of the source. Unless noted, the call rests on the fitted dose curve; in most records, active means well fitted curve in the direction sought with a large enough effect in the repeat runs; inconclusive means weak or mixed curves; inactive means no such curve, though single readings can be large; an effect the other way counts as inactive or inconclusive.

Tests used:
[1] = molecular target: Acetylcholinesterase (Homo sapiens) (UniProt P22303); test: Acetylcholinesterase (AChE) small molecule antagonists: enzyme-based qHTS assay (AID 1347397; calls by dose curve; further: nearly all actives have a fitted effect of over 55% in size); conditions: Potency: AChE enzyme activity inhibition
Summary of the method: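 In this quantitative HTS, compounds from the Tox21 10K collection were preincubated 30 min at ambient temperature with recombinant human AChE dispensed at 50 mU/mL. Hydrolysis of acetylthiocholine was then followed for 10 min by DTNB colour development.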

[2] = molecular target: Acetylcholinesterase (Homo sapiens) (UniProt P22303); test: Acetylcholinesterase (AChE) small molecule antagonists: fluorescence cell-based qHTS assay (AID 1347398; calls by dose curve; further: nearly all actives have a fitted effect of over 50% in size; further: potency means the concentration at half of the fitted maximal effect); conditions: Potency: AChE activity
Summary of the method: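 Cells (SH-SY5Y) attached overnight, were dosed with compound or DMSO vehicle for 30 min at 37 C, and then incubated 40 min at room temperature with acetylthiocholine and Thiolite Green; green fluorescence indexed AChE activity.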

[3] = molecular target: Acetylcholinesterase (Homo sapiens) (UniProt P22303); test: Acetylcholinesterase (AChE) small molecule antagonists: enzyme-based qHTS assay with human liver microsomes (AID 1347399; calls by dose curve; further: nearly all actives have a fitted effect of over 60% in size); conditions: Potency: qHTS inhibition
Summary of the method: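 Recombinant human AChE (50 mU/mL in the enzyme mix) and human liver microsomes (0.25 mg/mL final) were preincubated with compound and NADPH (0.25 mg/mL final) for 30 min at 37 C. Acetylthiocholine/DTNB was then added; thiocholine was read colorimetrically after 10 min at room temperature.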

[4] = molecular target: Cytochrome P450 2D6 (Homo sapiens) (UniProt P10635); test: Cytochrome P450 Family 2 Subfamily D Member 6 (CYP2D6) small molecule antagonists: luciferase reporter qHTS assay (AID 1671196); further: nearly all actives have a fitted effect of over 50% in size; further: potency means the concentration at half of the fitted maximal effect
Summary of the method: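 Room-temperature luminescent CYP2D6 activity assay: compound preincubated 10 min with enzyme–substrate mix, NADPH-initiated reaction 1 h, detection reagent 20 min before reading.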

[5] = molecular target: Cytochrome P450 2C19 (Homo sapiens) (UniProt P33261); test: Cytochrome P450 Family 2 Subfamily C Member 19 (CYP2C19) small molecule antagonists: luciferase reporter qHTS assay (AID 1671197); further: nearly all actives have a fitted effect of over 65% in size; further: potency means the concentration at half of the fitted maximal effect
Summary of the method: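 Luminescent readout of CYP2C19 activity: luciferin product detected 20 min after adding detection reagent. Before that, compound and enzyme-substrate mix preincubated 10 min at room temperature; NADPH-regenerating system started a 1 h, 37C reaction. Ketoconazole as positive control.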

[6] = molecular target: Cytochrome P450 2C9 (Homo sapiens) (UniProt P11712); test: Cytochrome P450 Family 2 Subfamily C Member 9 (CYP2C9) small molecule antagonists: luciferase reporter qHTS assay (AID 1671198); further: nearly all actives have a fitted effect of over 50% in size; further: potency means the concentration at half of the fitted maximal effect
Summary of the method: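 P450-Glo proluciferin substrate with CYP2C9 enzyme; 10 min RT preincubation, then NADPH regeneration 1 h at 37C; luciferin detection reagent 20 min RT, luminescence in relative luminescence units.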

[7] = molecular target: Voltage-gated inwardly rectifying potassium channel KCNH2 (Homo sapiens) (UniProt Q12809); test: Human Ether-a-go-go-Related Gene (hERG) channel small molecule antagonists: fluorescence cell-based qHTS assay (AID 1671200); further: nearly all actives have a fitted effect of over 50% in size; further: potency means the concentration at half of the fitted maximal effect
Summary of the method: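 Cell line hERG-U2OS; dye FluxOR II, 1 h RT dark; Tl+ stimulus; ex 480/em 540 nm, read each second for 2 min.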

[8] = molecular target: Cytochrome P450 3A4 (Homo sapiens) (UniProt P08684); test: Cytochrome P450 Family 3 Subfamily A Member 4 (CYP3A4) small molecule antagonists: luciferase reporter qHTS assay (AID 1671201); further: nearly all actives have a fitted effect of over 50% in size; further: potency means the concentration at half of the fitted maximal effect
Summary of the method: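 Room-temperature assay throughout: 10 min compound–enzyme/substrate preincubation, 1 h reaction after NADPH regeneration solution, 20 min detection. Luciferin formed from proluciferin substrate is quantified by luminescence.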

[9] = molecular target: Cytochrome P450 1A2 (Homo sapiens) (UniProt P05177); test: Cytochrome P450 Family 1 Subfamily A Member 2 (CYP1A2) small molecule antagonists: luciferase reporter qHTS assay (AID 1671199); further: nearly all actives have a fitted effect of over 50% in size; further: potency means the concentration at half of the fitted maximal effect
Summary of the method: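 Room-temperature CYP1A2 reaction with proluciferin substrate: compounds added from DMSO, 10 min preincubation, NADPH regeneration for 1 h. Luciferin detection reagent then added; luminescence recorded as RLU.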

Sequence of Cytochrome P450 3A4 (Homo sapiens) (P08684 whole entry, looked up): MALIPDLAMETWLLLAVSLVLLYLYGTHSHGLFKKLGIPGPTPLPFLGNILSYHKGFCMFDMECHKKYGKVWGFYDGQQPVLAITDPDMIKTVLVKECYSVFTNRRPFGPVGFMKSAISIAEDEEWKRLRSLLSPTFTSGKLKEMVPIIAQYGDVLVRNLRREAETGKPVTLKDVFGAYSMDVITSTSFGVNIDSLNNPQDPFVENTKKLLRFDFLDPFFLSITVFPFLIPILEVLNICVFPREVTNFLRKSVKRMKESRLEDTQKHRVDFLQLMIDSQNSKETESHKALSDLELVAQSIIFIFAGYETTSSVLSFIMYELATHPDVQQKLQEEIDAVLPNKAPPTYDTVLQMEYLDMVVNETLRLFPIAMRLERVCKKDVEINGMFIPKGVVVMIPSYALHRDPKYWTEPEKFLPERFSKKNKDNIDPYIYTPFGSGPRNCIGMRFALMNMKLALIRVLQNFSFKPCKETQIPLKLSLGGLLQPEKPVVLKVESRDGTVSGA
Sequence of Cytochrome P450 2D6 (Homo sapiens) (P10635 whole entry, looked up): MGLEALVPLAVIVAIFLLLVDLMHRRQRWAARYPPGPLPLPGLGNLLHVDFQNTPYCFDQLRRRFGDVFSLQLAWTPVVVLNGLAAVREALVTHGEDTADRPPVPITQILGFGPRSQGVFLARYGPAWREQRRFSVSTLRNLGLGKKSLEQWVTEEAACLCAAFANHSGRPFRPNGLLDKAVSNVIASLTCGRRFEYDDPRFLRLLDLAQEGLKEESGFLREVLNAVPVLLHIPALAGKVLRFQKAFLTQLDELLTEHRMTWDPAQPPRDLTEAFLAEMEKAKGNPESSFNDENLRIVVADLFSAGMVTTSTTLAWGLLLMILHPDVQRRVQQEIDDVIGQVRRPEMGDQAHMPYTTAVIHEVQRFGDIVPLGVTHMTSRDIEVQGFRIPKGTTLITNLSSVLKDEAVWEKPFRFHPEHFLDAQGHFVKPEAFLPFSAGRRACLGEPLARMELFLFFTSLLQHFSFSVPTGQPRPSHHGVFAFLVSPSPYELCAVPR
Sequence of Cytochrome P450 1A2 (Homo sapiens) (P05177 whole entry, looked up): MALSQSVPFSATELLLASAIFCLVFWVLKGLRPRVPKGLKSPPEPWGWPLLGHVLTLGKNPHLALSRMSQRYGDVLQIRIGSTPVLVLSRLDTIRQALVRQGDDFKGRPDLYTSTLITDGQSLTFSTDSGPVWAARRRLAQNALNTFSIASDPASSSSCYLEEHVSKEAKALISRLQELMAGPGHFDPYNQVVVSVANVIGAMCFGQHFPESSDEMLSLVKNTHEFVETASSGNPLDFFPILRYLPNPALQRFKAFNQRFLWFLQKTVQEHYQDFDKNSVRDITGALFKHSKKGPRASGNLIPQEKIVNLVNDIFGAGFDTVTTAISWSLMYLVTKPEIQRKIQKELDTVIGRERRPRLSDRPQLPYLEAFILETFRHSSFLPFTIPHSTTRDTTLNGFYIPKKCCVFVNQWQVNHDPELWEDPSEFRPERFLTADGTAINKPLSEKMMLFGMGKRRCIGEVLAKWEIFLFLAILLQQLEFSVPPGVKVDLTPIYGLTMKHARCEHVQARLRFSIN
Sequence of Voltage-gated inwardly rectifying potassium channel KCNH2 (Homo sapiens) (Q12809 whole entry, looked up): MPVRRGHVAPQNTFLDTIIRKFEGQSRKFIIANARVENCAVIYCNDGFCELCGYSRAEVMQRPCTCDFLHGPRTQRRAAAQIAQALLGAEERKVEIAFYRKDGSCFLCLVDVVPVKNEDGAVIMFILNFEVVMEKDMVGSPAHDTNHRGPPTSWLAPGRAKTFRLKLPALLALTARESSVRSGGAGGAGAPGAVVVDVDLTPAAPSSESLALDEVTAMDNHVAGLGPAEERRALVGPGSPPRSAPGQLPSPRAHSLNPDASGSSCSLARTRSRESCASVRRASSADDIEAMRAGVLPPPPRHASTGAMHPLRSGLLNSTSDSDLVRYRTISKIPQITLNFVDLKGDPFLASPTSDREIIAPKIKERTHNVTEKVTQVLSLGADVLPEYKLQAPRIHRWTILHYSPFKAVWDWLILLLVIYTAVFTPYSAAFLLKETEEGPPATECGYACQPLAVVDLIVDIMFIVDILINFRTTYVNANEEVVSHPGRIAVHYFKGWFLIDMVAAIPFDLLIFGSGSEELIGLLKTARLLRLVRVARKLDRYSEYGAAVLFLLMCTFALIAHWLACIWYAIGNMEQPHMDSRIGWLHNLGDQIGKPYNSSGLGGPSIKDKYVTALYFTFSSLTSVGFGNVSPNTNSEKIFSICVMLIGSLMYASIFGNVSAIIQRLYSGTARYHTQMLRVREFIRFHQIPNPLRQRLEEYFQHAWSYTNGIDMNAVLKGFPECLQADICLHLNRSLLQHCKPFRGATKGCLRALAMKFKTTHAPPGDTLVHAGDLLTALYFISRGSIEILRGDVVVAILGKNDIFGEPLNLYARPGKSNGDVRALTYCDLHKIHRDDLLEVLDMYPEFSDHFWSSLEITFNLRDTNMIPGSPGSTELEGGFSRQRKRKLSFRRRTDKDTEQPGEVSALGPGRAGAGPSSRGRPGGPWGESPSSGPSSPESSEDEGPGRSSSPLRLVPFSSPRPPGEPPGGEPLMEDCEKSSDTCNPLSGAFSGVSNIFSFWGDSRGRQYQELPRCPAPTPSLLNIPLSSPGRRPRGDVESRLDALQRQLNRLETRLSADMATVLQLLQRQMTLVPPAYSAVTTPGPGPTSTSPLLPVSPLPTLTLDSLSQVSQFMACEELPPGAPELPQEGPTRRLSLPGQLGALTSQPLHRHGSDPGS
Sequence of Acetylcholinesterase (Homo sapiens) (P22303 whole entry, looked up): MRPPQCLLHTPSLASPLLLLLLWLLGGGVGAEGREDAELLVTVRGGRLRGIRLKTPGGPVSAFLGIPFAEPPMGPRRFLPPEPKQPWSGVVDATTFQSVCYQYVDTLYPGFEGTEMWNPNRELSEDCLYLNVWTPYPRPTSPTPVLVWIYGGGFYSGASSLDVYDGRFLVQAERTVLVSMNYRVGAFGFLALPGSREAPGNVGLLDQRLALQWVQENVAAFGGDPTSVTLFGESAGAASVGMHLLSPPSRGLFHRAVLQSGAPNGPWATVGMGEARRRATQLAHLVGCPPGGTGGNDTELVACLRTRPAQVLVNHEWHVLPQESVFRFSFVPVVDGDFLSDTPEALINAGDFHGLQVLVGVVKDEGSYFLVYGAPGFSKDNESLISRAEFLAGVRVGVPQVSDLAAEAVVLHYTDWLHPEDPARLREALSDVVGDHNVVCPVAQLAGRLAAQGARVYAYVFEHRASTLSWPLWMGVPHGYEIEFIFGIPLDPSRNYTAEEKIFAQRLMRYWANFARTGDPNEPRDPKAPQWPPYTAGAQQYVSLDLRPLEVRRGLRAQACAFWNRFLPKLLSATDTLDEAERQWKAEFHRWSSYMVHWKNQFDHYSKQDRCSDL
Sequence of Cytochrome P450 2C19 (Homo sapiens) (P33261 whole entry, looked up): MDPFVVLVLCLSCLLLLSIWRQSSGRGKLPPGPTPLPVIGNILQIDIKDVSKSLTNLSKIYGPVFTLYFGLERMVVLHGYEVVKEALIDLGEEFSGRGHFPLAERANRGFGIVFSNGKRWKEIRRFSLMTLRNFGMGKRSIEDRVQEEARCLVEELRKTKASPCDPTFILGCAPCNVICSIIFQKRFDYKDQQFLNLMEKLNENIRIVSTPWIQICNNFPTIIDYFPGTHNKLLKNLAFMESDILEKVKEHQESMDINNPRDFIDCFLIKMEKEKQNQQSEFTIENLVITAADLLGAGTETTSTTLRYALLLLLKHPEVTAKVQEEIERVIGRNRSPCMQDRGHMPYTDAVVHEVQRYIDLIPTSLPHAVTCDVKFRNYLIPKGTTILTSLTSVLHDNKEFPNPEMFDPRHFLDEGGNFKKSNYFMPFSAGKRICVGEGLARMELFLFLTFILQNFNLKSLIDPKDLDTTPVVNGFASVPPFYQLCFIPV
Sequence of Cytochrome P450 2C9 (Homo sapiens) (P11712 whole entry, looked up): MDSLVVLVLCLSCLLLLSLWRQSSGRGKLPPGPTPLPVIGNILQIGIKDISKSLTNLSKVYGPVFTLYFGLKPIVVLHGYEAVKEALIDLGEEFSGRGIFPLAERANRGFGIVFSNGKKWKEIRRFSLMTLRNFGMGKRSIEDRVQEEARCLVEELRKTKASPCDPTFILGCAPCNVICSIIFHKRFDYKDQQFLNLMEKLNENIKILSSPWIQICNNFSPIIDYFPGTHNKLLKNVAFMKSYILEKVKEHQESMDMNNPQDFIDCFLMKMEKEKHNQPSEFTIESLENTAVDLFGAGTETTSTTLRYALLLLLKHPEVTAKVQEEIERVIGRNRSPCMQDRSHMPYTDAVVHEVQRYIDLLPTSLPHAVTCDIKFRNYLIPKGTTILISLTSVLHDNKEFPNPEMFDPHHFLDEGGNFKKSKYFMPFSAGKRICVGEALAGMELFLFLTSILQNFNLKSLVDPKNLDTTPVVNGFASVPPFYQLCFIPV

SMILES	Potency [1]	Potency [2]	Potency [3]	Potency [4]	Potency [5]	Potency [6]	Potency [7]	Potency [8]	Potency [9]
COc1c2c(cc3c1OCO3)CCN(C)C2	inactive	inactive	inactive	4.36 µM (active)	inactive	inactive	inactive	inactive	–
COP(=S)(NC(C)C)Oc1ccc(C)cc1[N+](=O)[O-] (stereo not given)	inactive	inactive	inactive	44.8 µM (active)	0.283 µM (active)	2.52 µM (active)	inactive	0.633 µM (active)	11.2 µM (active)
Cc1ccn2nc(S(=O)(=O)Nc3c(F)cccc3F)nc2n1	inactive	inactive	inactive	inactive	–	39.9 µM (active)	inactive	–	inactive
c1ccc2c(c1)cc1ccc3cccc4ccc2c1c34	inactive	inactive	inactive	inactive	inactive	–	inactive	inactive	0.363 µM (active)
N#CCCl	inactive	inactive	inactive	29.5 µM (active)	37.1 µM (active)	–	–	–	33.1 µM (active)
N#Cc1sc2c(=O)c3ccccc3c(=O)c=2sc1C#N	inactive	63.3 µM (active)	inactive	35.6 µM (active)	3.99 µM (active)	3.17 µM (active)	21.9 µM (active)	17.8 µM (active)	31.7 µM (active)
CCOC(=O)Cc1ccccc1	inactive	inactive	inactive	inactive	inactive	–	inactive	inactive	–
CO/N=C(/C1=NOCCO1)c1ccccc1Oc1ncnc(Oc2ccccc2Cl)c1F	inactive	inactive	inactive	inactive	–	11.2 µM (active)	inactive	–	25.2 µM (active)
ClSC(Cl)(Cl)Cl	inactive	inactive	inactive	10.1 µM (active)	inactive	31.8 µM (active)	inactive	inactive	–
CC(Cc1ccccc1)N(C)Cc1ccco1 (stereo not given)	inactive	inactive	inactive	0.776 µM (active)	–	inactive	inactive	inactive	inactive
O=c1[nH]c(Cl)c(Cl)cc1Cl	inactive	inactive	inactive	inactive	inactive	39.9 µM (active)	inactive	–	–
COc1nc(C)nc(NC(=O)NS(=O)(=O)c2ccccc2Cl)n1	inactive	inactive	inactive	inactive	inactive	inactive	inactive	inactive	–
BrCCCBr	inactive	inactive	inactive	inactive	inactive	inactive	inactive	inactive	–
N#Cc1c[nH]cc1-c1cccc2c1OC(F)(F)O2	inactive	inactive	inactive	inactive	5.64 µM (active)	20 µM (active)	inactive	inactive	1.59 µM (active)
CC[C@]1(O)CC[C@H]2[C@@H]3CCC4=CCCC[C@@H]4[C@H]3CC[C@@]21C	inactive	inactive	inactive	inactive	12.3 µM (active)	–	inactive	–	–
O=C(NC(=O)c1ccccc1Cl)Nc1ccc(OC(F)(F)F)cc1	inactive	inactive	inactive	inactive	inactive	inactive	inactive	inactive	–
O=c1[nH]c2cc(Cl)ccc2n1C1CCNCC1	inactive	inactive	inactive	15.5 µM (active)	inactive	–	–	inactive	–
O=[N+]([O-])c1ccc(CCl)cc1	inactive	inactive	inactive	inactive	inactive	inactive	inactive	–	–
S=C=NCCc1ccccc1	inactive	inactive	inactive	11.3 µM (active)	20.1 µM (active)	17.9 µM (active)	15.5 µM (active)	20.1 µM (active)	10.1 µM (active)
[O]=[Cr](=[O])([OH])[O][Cr](=[O])(=[O])[OH]	inactive	inactive	inactive	inactive	inactive	–	inactive	inactive	inactive
CC1=C2C[C@H]3[C@@H](CC=C4C[C@@H](O)CC[C@@]43C)[C@@H]2CC[C@]12O[C@@H]1C[C@H](C)CN[C@H]1[C@H]2C	inactive	inactive	inactive	inactive	–	inactive	inactive	–	inactive
CCc1cccc(C)c1N(C(=O)CCl)[C@@H](C)COC	inactive	inactive	inactive	inactive	5.64 µM (active)	17.8 µM (active)	inactive	–	–
CN1C2CCC(C)(C)C1CC(OC(=O)C(O)(c1cccs1)c1cccs1)C2 (stereo not given)	inactive	inactive	inactive	15.5 µM (active)	inactive	inactive	–	0.219 µM (active)	inactive
